Pf growth 48h = Primary qHTS for delayed death inhibitors of the malarial parasite plastid, 48 hour incubation | P. falciparum luciferase growth in erythrocytes, 48 h | Potency, µM (series often up to 28.7 µM), hits mostly inhibitors | 310,000 tested, 5.9% active | AID 504832, 2011
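Cell-based growth assay: transgenic P. falciparum expressing firefly luciferase, cultured in red cells within RPMI 1640 containing 0.5% w/v Albumax, 24 mM bicarbonate and gentamycin. A drop in luciferase activity indicates inhibition.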
LmPK inh = qHTS Assay for Inhibitors of Leishmania Mexicana Pyruvate Kinase (LmPK). purified LmPK, Kinase-Glo ATP luminescence, 1 h. Potency, µM (series often up to 57.5 µM), usual class: inhibitors. 290,000 tested, 0.37% active. Q27686
Target sequence (Q27686 whole entry, looked up): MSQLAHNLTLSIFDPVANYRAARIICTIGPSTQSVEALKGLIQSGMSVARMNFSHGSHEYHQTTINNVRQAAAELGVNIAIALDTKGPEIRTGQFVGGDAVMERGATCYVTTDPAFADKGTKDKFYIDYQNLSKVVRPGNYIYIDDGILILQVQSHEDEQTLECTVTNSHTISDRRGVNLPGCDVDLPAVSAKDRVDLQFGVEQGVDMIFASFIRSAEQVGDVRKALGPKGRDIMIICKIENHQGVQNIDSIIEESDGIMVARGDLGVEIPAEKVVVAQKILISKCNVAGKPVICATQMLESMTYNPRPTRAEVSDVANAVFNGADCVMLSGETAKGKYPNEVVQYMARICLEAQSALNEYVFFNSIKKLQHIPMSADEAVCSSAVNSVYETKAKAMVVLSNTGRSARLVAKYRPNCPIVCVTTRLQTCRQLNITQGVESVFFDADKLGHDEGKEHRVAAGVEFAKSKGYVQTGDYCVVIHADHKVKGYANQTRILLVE
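In 50 mM imidazole pH 7.2 with 7 mM MgCl2, LmPK (0.1 nM) turned over PEP (0.5 mM) and ADP (0.1 mM) for 1 h at room temperature. Luciferase read-out of ATP.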
Pf growth 96h = Primary qHTS for delayed death inhibitors of the malarial parasite plastid, 96 hour incubation; Potency, µM (doses to about 28.7 µM), most hits filed as inhibitors; P. falciparum luciferase reporter growth, 96 h; AID 504834, 2011; 320,000 tested, 6.9% active
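96 h incubation, 37 C, 5% CO2, of luciferase-reporter P. falciparum-infected RBCs (2% hematocrit, 0.05% parasitemia final) with test compounds; endpoint luminescence.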
Cycloheximide cs = Cycloheximide Counterscreen for Small Molecule Inhibitors of Shiga Toxin; cell reporter, cycloheximide protein synthesis inhibition counterscreen; max response, %; 300,000 tested, 12% active; AID 2314, 2010; in the data active means max response mostly above about 13%, no sharp cut-off; inactive means mostly below about 14%; further: read at 38.3 µM for the half of the compounds with a filed dose
Shiga inhibitor = A qHTS for Small Molecule Inhibitors of Shiga Toxin | Vero cells, Shiga toxin protein synthesis inhibition reporter | inhibition, % at 38.7 µM | 290,000 tested, 9.2% active | AID 2315, 2010; in the data active means inhibition mostly above about 28%, no sharp cut-off; inactive means mostly below about 43%
Large screens that a line does not name were inactive. Most compounds without a hit are left out; they make up all but 22% or so of the library. Unless noted, the call rests on the fitted dose curve; in most records, active means well fitted inhibition curve with a large enough effect; inconclusive means small, poorly fitted or top-dose-only effect, or another doubt; inactive means no such curve, though single readings can be large or run the other way.

Cc1ccc(CNS(=O)(=O)NCc2cccs2)cc1	none
COc1ccc(CNC(=O)c2ccccc2SCC(=O)N2CCCC2)cc1OC	none (no result: LmPK inh, Cycloheximide cs, Shiga inhibitor)
COc1cc(SC)ccc1C(=O)Nc1ccc(C)cc1C	Pf growth 96h inconclusive, Cycloheximide cs 47, Shiga inhibitor 106
O=C(/C=C/c1ccccc1)Nc1ccc(NC(=O)c2cccs2)cc1	none
COc1cc(-c2cc(-c3ccccc3)nc(SCC(=O)Nc3nccs3)c2C#N)cc(OC)c1OC	Pf growth 48h 1.2µM, Pf growth 96h inconclusive
O=C(CSc1nnnn1-c1ccccc1Cl)Nc1ccc2c(c1)OCCO2	Cycloheximide cs 46.0, Shiga inhibitor 83.8
COc1ccc(NC(=O)C2C3C=CC4(O3)C2C(=O)N(CCN2CCCCC2)C4C(=O)NC2CCCC(C)C2C)cc1 (stereo not drawn)	Pf growth 48h inconclusive
CCOc1cc(/C=N/n2cnnc2)ccc1O	none
Cc1ccc(-c2nnc(N3CCN(C(=O)c4cccs4)CC3)c3ccccc23)cc1	Pf growth 48h 8.28µM, Pf growth 96h 4.65µM
Cc1ccc(C(=O)NCCOc2cccc(C)c2)cc1	Cycloheximide cs 36.6, Shiga inhibitor 83.5
Nc1cccc(C(=O)N/N=C/c2ccsc2)c1	Cycloheximide cs 33, Shiga inhibitor 54
Cc1cccc(NC(=O)C(C)Sc2nc3ccccc3c(=O)n2CCCN2CCOCC2)c1 (stereo not drawn)	Pf growth 48h 13.1µM, Pf growth 96h 8.28µM (no result: LmPK inh, Cycloheximide cs, Shiga inhibitor)
COc1c(/C=N/NC(=O)c2ccccc2O)c(CCN(C)C(C)=O)cc2c1OCO2	Cycloheximide cs 16, Shiga inhibitor 57
CCCCCCN(C(=O)CCCCCN1C(=O)NC(c2ccccc2)C(C(=O)OCc2ccccc2)=C1C)C(C(=O)NCCCC)c1ccc(OCC(=O)OC)c(C(=O)OC)c1 (stereo not drawn)	Pf growth 48h 2.08µM, Pf growth 96h 3.29µM
CCCCC(=O)OCC(=O)c1[nH]c(C)c(C(=O)OCC)c1C	Cycloheximide cs 31, Shiga inhibitor 84 (no result: Pf growth 96h)
Cc1ccc(OCc2cc(C(=O)N3CCC(Oc4cccnc4)CC3)no2)cc1C	Pf growth 96h inconclusive
COc1ccc(C(=O)Nc2nnc(SCC(=O)Nc3ccc(NC(C)=O)cc3)s2)c(OC)c1	Cycloheximide cs 48, Shiga inhibitor 119
Cc1cccc(-c2nnc(-c3cccc(NC(=O)Cc4cccs4)c3)o2)c1	Pf growth 48h inconclusive, Pf growth 96h 10.4µM, Cycloheximide cs 19.5
CCCC(=O)Nc1nnc(SCC(=O)NC2CC2)s1	none
O=C(CCn1cnnn1)Nc1ccccc1F	Pf growth 96h 4.65µM
N/C(=N\OC(=O)CCCc1ccccc1)c1ccccn1	LmPK inh inconclusive, Cycloheximide cs 35, Shiga inhibitor 54
COCC1CCCN(C(=O)c2ccc3oc(Cc4ccc(Cl)cc4)nc3c2)C1 (stereo not drawn)	Pf growth 48h inconclusive
CCOCCCNC(=S)NCCc1ccccc1	Pf growth 96h inconclusive, Cycloheximide cs 43, Shiga inhibitor 108
O=C(CN1C(=O)CC(c2ccccc2)Sc2ccccc21)NCC1CCCO1 (stereo not drawn)	none
c1ccc(CN2CCN(c3cnc4ccccc4n3)CC2)cc1	Cycloheximide cs 52, Shiga inhibitor 131 (no result: Pf growth 48h)
COc1ccc(S(=O)(=O)Oc2ccccc2C(=S)N2CCOCC2)cc1	Pf growth 96h inconclusive
CCOc1cc(S(=O)(=O)NCCc2cccc(C)c2)c(OCC)cc1-n1cnnn1	Pf growth 48h 9.3µM, Pf growth 96h 6.6µM
Cc1ccc(N(CC(=O)N2CCOCC2)S(C)(=O)=O)cc1Cl	Pf growth 96h inconclusive
COc1ccc2c(c1)cc(C(=O)N[C@@H](CCSC)C(=O)N1CCC[C@H]1C(=O)O)n2C	none
CCOC(=O)CCc1c(C(=O)OCC)[nH]c(CC)c1C(=O)OCc1ccccc1	Pf growth 48h inconclusive, Pf growth 96h inconclusive
CC(OC(=O)/C=C/c1cccc(F)c1)C(=O)NC1CCCCC1C (stereo not drawn)	none
Cc1cc2ccccc2n1CCNC(=O)c1cccs1	Pf growth 96h inconclusive, Cycloheximide cs 17, Shiga inhibitor 32
COc1ccccc1N(C(=O)CNC(=O)c1ccco1)C(C(=O)NCC1CCCO1)c1ccccc1 (stereo not drawn)	none
COc1ccc(C)cc1NC(=O)CCCN1C(=O)CN(C)C1=O	none (no result: LmPK inh, Cycloheximide cs, Shiga inhibitor)
Cc1ccc2nc3c(cc2c1)c(NC(=O)c1ccco1)nn3CC(C)C	Pf growth 48h inconclusive, Pf growth 96h inconclusive
